Screening data deposited in PubChem BioAssay by National Center for Advancing Translational Sciences (NCATS).
Tb PFK inh: blocks T. brucei phosphofructokinase | 330,000 tested, 0.17% active | Potency, µM (highest dose often 57.5 µM), most hits filed as inhibitors | T. brucei PFK, ADP-Glo luminescence; also: nearly all actives have a fitted effect of over 60% in size
Target sequence (O15648 whole entry, looked up): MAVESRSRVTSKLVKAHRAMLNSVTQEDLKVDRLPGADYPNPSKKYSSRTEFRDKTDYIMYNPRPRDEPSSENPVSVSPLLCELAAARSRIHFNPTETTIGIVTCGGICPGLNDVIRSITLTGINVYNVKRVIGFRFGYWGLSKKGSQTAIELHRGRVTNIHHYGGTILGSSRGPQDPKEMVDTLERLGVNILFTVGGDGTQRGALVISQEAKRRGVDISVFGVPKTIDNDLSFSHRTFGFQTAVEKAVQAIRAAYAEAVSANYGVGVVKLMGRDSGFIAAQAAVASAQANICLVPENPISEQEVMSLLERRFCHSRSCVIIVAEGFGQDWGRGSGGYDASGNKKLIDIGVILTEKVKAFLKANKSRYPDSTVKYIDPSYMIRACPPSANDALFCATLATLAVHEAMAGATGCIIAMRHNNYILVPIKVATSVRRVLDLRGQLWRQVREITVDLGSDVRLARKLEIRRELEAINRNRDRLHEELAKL
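1.25 nM PFK with 0.5 mM F6P and 0.1 mM ATP in 0.1 M TEA pH 8.0, 5 mM MgCl2, incubated 45 min at room temperature; ADP measured by ADP-Glo luminescence; compounds titrated up to 57 uM.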
RXFP1 agonist: agonists of human relaxin receptor RXFP1 | Q9HBX9 | HEK293T-RXFP1 cAMP TR-FRET, 30 min; response scale: percent of porcine relaxin response, buffer zero | Potency, µM (titrated, usually from 57.5 µM), hits mostly activators | 370,000 tested, 0.3% active | AID 2676; also: nearly all actives have a fitted effect of over 60% in size
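cAMP rise read by TR-FRET after 30 min, 37C compound exposure (up to 58 uM) in RXFP1-transfected HEK293 cells with Ro 20174 present. EC50 from Hill-equation fits, with 29 nM porcine relaxin as 100% and buffer as basal.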
p53 reactivation: mutant p53 re-activation in reporter cells | Potency, µM (highest dose often 92.2 µM), actives largely listed as activators | 320,000 tested, 0.063% active | H1299 p53-A138V BP100-luciferase reporter, luminescence, 24 h | AID 504706; also: nearly all actives have a fitted effect of over 45% in size
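p53-null H1299 cells stably carrying temperature-sensitive p53-A138V and a BP100-luciferase reporter were pinned with compounds (4-point, 1:5 series) and held 24 hrs at 37 deg C. Luminescence was read 10 min after detection reagent.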
RXFP1 antag: antagonists of human relaxin receptor RXFP1; HEK293-RXFP1, relaxin-stimulated cAMP HTRF, 30 min; stronger effect = lower value; activity change, negative = inhibition, % at 57.5 µM; 350,000 tested, 0.59% active;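 active = activity change of -60% or lower, but not beyond a set lower limit; inconclusive = change between -60% and -40%, or beyond the set limit; inactive = change above -40%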
gsp agonist: gsp mutant agonism. Potency, µM (titrated, usually from 76.9 µM), most hits filed as activators. 340,000 tested, 0.13% active. gsp mutant cells, cAMP HTRF, 30 min. AID 624287; active = well fitted activation curve with a large enough effect; inconclusive = small, poorly fitted or top-dose-only effect, or another doubt; inactive = no such curve, though single readings can be large or run the other way; cell line not stated here;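 also: phosphodiesterase inhibitor Ro 20-1724 added with compounds to block cAMP breakdown; nearly all actives have a fitted effect of over 60% in size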
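Cells stably selected in G418 were plated at 2000/well, grown 16-24 hr, then given compounds in DMSO with the PDE inhibitor […] (300 uM solution added) for 30 min at 37C; cAMP was read by HTRF.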
gsp antagonist: gsp mutant antagonism; gsp-mutant cells, cAMP HTRF, 30 min; Potency, µM (highest dose often 76.9 µM), most hits filed as inhibitors; 340,000 tested, 0.4% active; AID 624288; calls by dose curve; cell line not stated here;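 also: intracellular cAMP measured with PDE inhibitor Ro 20-1724 present during compound exposure; nearly all actives have a fitted effect of over 65% in size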
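G418-selected cells were plated in DMEM/10% FBS for 16-24 h at 37C, then treated with compounds plus the PDE inhibitor […] (300 uM solution added) for 30 min at 37C. Intracellular cAMP was measured by HTRF after 30 min lysis at room temperature.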
Of the large screens only hits and unclear results are named; the others gave an inactive call; ! = a repeat was not active. Rows were chosen to be rich in hits. Some 1.1% of all compounds tested hit in one or more screens of this group. Unless noted, calls follow the shape of the dose curve; as a rule, active = well fitted curve in the direction sought with a large enough effect; inconclusive = small, poorly fitted or top-dose-only effect, or another doubt; inactive = no such curve, though single readings can be large; an effect the other way counts as inactive or inconclusive.

CN(C)c1ccc(N=Nc2nc3ccccc3n2C)cc1	gsp antagonist inconclusive
CCc1cc2c(=O)nc3n(c2s1)Cc1ccccc1/C3=C(/O)c1cccc([N+](=O)[O-])c1	RXFP1 agonist inconclusive, gsp agonist 3.2µM
Cc1cc(Cl)n2nc(C)c(-c3ccc(Cl)cc3)c2n1	RXFP1 antag -69.0
Cc1cc(/C=N\NC(=O)c2cccs2)c(C)n1-c1ccc2ncccc2c1	gsp antagonist 40µM
O=C(CN1CCN(Cc2ccccc2)CC1)Nc1ccc([N+](=O)[O-])cc1C(=O)Nc1ccccc1F	gsp antagonist inconclusive
CCOc1cccc(CNc2ccc(O)cc2)c1OCc1ccccc1Cl	RXFP1 antag -89!
COc1ccc(NCC(=O)N/N=C/C(C)c2ccccc2)cc1 (stereo unspecified)	none
CCN1C(=O)c2ccccc2S(=O)c2ccc(C(=O)NCc3ccc(OC)cc3)cc21 (stereo unspecified)	RXFP1 antag inconclusive
CCOc1cccc(CNc2ccc(O)cc2)c1OCc1ccc(Cl)cc1Cl	RXFP1 antag inconclusive, gsp antagonist inconclusive
C=CCNC(=S)Nc1sc2c(c1C(=O)OCC)CC(C(C)C)OC2 (stereo unspecified)	RXFP1 antag -96, gsp agonist inconclusive
O=C(NNc1nc(=O)c2cccnc2s1)c1ccccc1O	RXFP1 agonist 16µM
CC(=O)OCCNc1cc(SC(C)C)c2nonc2c1[N+](=O)[O-]	none
Cc1ccc(NC(=O)c2c([N+](=O)[O-])cnn2C)cc1C	none (no result: p53 reactivation)
CCOc1ccccc1N1CCN(C(=O)c2csc(C)c2CC)CC1	gsp antagonist inconclusive
CCCn1nc(C(=O)NNC(=O)c2cc(S(=O)(=O)NC)ccc2Br)c2ccccc2c1=O	none
O=C(O)C1Cc2ccccc2CN1C(=O)CSc1nnc2ccccn12 (stereo unspecified)	RXFP1 agonist 35.5µM
CNC(=O)C(C)c1ncc(C(F)(F)F)cc1Cl (stereo unspecified)	none
Cc1ccc(S(=O)(=O)N2CCN(C(=O)CNC(=O)c3sc4ccccc4c3Cl)CC2)cc1	gsp agonist 11µM
COc1cc(CN2CCc3nc(N4CCN(c5ncccn5)CC4)ncc3C2)cc(OC)c1OC	none (no result: Tb PFK inh, p53 reactivation, gsp agonist, gsp antagonist)
Cn1nc(C(F)(F)F)c2cc(C(=O)Nc3ccc(F)c(Cl)c3)sc21	RXFP1 antag -76, gsp antagonist inconclusive
CC(=O)c1ccc(NC(=O)c2ccc(C)c(S(=O)(=O)N3CCOCC3)c2)cc1	none
CSc1ccc(CCNC(=O)CCc2nnc3ccc(N4CCCCC4)nn23)cc1	none (no result: p53 reactivation, RXFP1 antag)
O=C(NNc1c2ccccc2nc2ccccc12)c1cccc(O)c1	none
CC(=O)Nc1ccc(NC(=O)COc2cccc3c2OC(C)(C)C3)cc1	none
CCc1nc(N2CCN(S(C)(=O)=O)CC2)c2c3c(sc2n1)CCCC3	gsp antagonist inconclusive
Cc1[nH]c(=O)[nH]c(=O)c1S(=O)(=O)N1CCC(C(=O)N2CCN(Cc3ccccc3)CC2)CC1	none
O=C(/C=C/c1ccco1)N(Cc1ccc(Cl)cc1)C1CCS(=O)(=O)C1 (stereo unspecified)	none
COc1cc(C(=O)Nc2sc3c(c2C#N)CCN(C(C)=O)C3)cc(OC)c1OC	gsp agonist 10µM (no result: RXFP1 antag)
O=C(O)C[C@@H]1C(=O)O[C@@H]2C(COC(=O)c3cc(O)c(O)c(O)c3)O[C@@H](OC(=O)c3cc(O)c(O)c(O)c3)[C@@H](OC(=O)c3cc(O)c(O)c4c3[C@H]1[C@H](O)C(=O)O4)[C@H]2OC(=O)c1cc(O)c(O)c(O)c1 (stereo partly specified)	Tb PFK inh 1.5µM (no result: RXFP1 antag, gsp agonist, gsp antagonist)
CCOC(=O)Cc1csc(NC(=O)COc2ccc(N(C)S(=O)(=O)c3cccs3)cc2)n1	gsp antagonist 35µM
CCCN1CCc2c(sc(NC(=O)CCS(=O)(=O)c3ccccc3)c2C(N)=O)C1	gsp agonist inconclusive
CC(=O)C(Sc1nc(NC(C)(C)C)nc(N(C)C)n1)C(C)=O	none
Cc1ccc(S(=O)(=O)N(CC(=O)Nc2ccccc2C(=O)O)c2ccc(Cl)cc2)cc1	RXFP1 antag -76.3, gsp antagonist inconclusive
CN1CCN(CC(=O)c2cc(C(C)(C)C)c(O)c(C(C)(C)C)c2)CC1	RXFP1 antag -85.5 (no result: p53 reactivation)
CC(C)c1nc2c(s1)CCc1onc(-c3ccc(Cl)cc3)c1-2	p53 reactivation inconclusive (no result: RXFP1 antag)
CCc1cc2c(=O)nc3n(c2s1)Cc1ccccc1/C3=C(/O)c1ccc(F)cc1	p53 reactivation inconclusive (no result: RXFP1 antag, gsp agonist, gsp antagonist)
Cc1nc(Nc2ccc(Cl)c(Cl)c2)sc1C(=O)Nc1ccccc1	gsp antagonist 50µM
O=C(NC(=S)Nc1nc(-c2ccccc2)cs1)c1ccco1	RXFP1 antag -62.5
CC(=O)N1CCN(S(=O)(=O)c2cccc(C(=O)Nc3ccc4c(c3)OCO4)c2)CC1	gsp antagonist 11µM
CCC(=O)Nc1ccc(N2CCN(C(=O)c3cccs3)CC2)cc1	Tb PFK inh inconclusive
Cc1cc(NC(=O)COC(=O)CCNS(=O)(=O)c2cccc(C(F)(F)F)c2)no1	none
Cc1cc(C)cc(NC(=O)COC(=O)c2n[nH]c3ccccc23)c1	gsp antagonist 10µM
Cc1c(/C=C(\C#N)C(=O)NCc2ccccc2)cc(C#N)n1C	none
CC(C)N1CCC2(CC1)N=C(c1ccc3c(c1)OCO3)CC(c1cc(Cl)ccc1O)N2 (stereo unspecified)	RXFP1 antag -67
